Measured values published in PubChem BioAssay AID1578 (Sanford-Burnham Center for Chemical Genomics, 2009).
Out of some 290,000 compounds screened, about 3,000 (1%) were called active. Cut-off read from the data, not from the text of the source: active = inhibition mostly above about 36% (no sharp cut-off); inactive = mostly below about 34%. The list comes from a sample in which actives are over-represented; it also holds similar structures and randomly drawn compounds.

Assay: inhibition of NOD1-driven NF-kB reporter – cell-based, luminescence, uHTS, primary screen (AID 1578);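 note: HEK-293T reporter cells stimulated with the NOD1 agonist gamma-tri-DAP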
Settings: NOD1-driven NF-kB luciferase reporter cells, at 4 µM, stronger effect = higher value
With `CC(C)c1ccccc1OCC(=O)Nc1ccc2[nH]ncc2c1` the inhibition was 47.7% (active).
With `Cc1nccn1CC(O)COc1ccc([N+](=O)[O-])cc1` (stereo unspecified) the inhibition was -5.8% (inactive).
For `CCOC(=O)N1CCN(C(=O)C2CCN(Cc3ccc(O)c(OCC)c3)CC2)CC1`, the inhibition was -15.5% (inactive).
In the case of `O=C(Nc1ccc(Br)c(C(F)(F)F)c1)c1ccc(C(F)(F)F)cc1`, the inhibition is reported as 41.9% (active).
With `COC(=O)C1=C(C)Nc2c(c(=O)n(C)c(=O)n2C)C1c1ccc(C)cc1` (stereo unspecified) the inhibition was -27.5% (inactive).
In the case of `CCN(C(=O)COC(=O)/C=C/c1cccc([N+](=O)[O-])c1)c1ccccc1`, the inhibition is reported as -31.8% (inactive).
For `O=C(CC1C(=O)NCCN1Cc1cccc(F)c1)NC1CCC1` (stereo unspecified), the inhibition was -28.3% (inactive).
With `Cc1ccc(Oc2cnc3ccccc3n2)cc1` the inhibition was 18.8% (inactive).
In the case of `O=C(O)C1Nc2c(cccc2C(F)(F)F)C2C=CCC12` (stereo unspecified), the inhibition is reported as -8.8% (inactive).
For `CS(=O)(=O)c1ccc(Cl)c(NC(=O)Cc2c(Cl)cccc2Cl)c1`, the inhibition was 19.7% (inactive).
With `COC(=O)c1sccc1NC(=O)/C=C/C(=O)O` the inhibition was -34.3% (inactive).
With `Cc1ccc2occ(/C=N/NC(=O)c3ccccc3Br)c(=O)c2c1` the inhibition was 29.9% (inactive).
In the case of `N#C/C(=C(/O)COC(=O)Cc1c[nH]c2ccccc12)c1nc2ccccc2[nH]1`, the inhibition is reported as -14.1% (inactive).
For `CN1C(=O)Cc2cc(S(=O)(=O)NCCc3ccc(Cl)cc3)ccc21`, the inhibition was -20.9% (inactive).
For `CCOC(=O)N1CCN(S(=O)(=O)c2cc(Br)cnc2N)CC1`, the inhibition was 10.4% (inactive).
For `O=C(c1cc(COc2ccc3ncccc3c2)on1)N1CCCC1`, the inhibition was 19.1% (inactive).
With `CCC(=O)Nc1c2c(nn1-c1ccccc1)CSC2` the inhibition was -26% (inactive).
For `Cc1ccc2nc3sc(C(=O)Nc4ccc(N5CCOCC5)cc4)c(N)c3cc2c1`, the inhibition was -21.9% (inactive).
In the case of `COc1ccc(CC(=O)Nc2c3c(nn2C(C)(C)C)CS(=O)C3)cc1` (stereo unspecified), the inhibition is reported as -19.6% (inactive).
With `c1ccc(CCn2nnnc2C(c2cccs2)N2CCN(Cc3ccc4c(c3)OCO4)CC2)cc1` (stereo unspecified) the inhibition was -12.4% (inactive).
With `O=C1c2ccccc2NC(c2cccs2)N1NS(=O)(=O)c1ccccc1` (stereo unspecified) the inhibition was -22.6% (inactive).
In the case of `COCc1cc(Sc2ccc(Cl)cc2)nc(C)n1`, the inhibition is reported as -2.4% (inactive).
For `COC(=O)c1c(-c2ccccc2)csc1N1C(=O)Nc2ccccc2N1O`, the inhibition was 37.8% (active).
With `CSc1ccccc1OCc1cc(C(=O)N2CCC(Oc3cccnc3)CC2)no1` the inhibition was -30.2% (inactive).
With `CCOC(=O)C1=C(CCl)NC(=O)NC1c1ccc2c(c1)OCO2` (stereo unspecified) the inhibition was 72.5% (active).
In the case of `CC1(c2ccccc2)CC(C)(C)N(C(=O)c2cc([N+](=O)[O-])cc([N+](=O)[O-])c2)c2ccccc21` (stereo unspecified), the inhibition is reported as -2.3% (inactive).
In the case of `CCc1ccc(C2c3[nH]c4ccccc4c3CCN2C(=O)c2cc(C)nn2C)cc1` (stereo unspecified), the inhibition is reported as -25.9% (inactive).
With `NC1=NC(=O)/C(=C/c2ccc(Br)cc2)S1` the inhibition was 25% (inactive).
For `O=c1c2cnn(-c3ccccc3)c2nc(-c2cccs2)n1-c1cccc(Cl)c1`, the inhibition was -3.1% (inactive).
For `COc1ccc(NC(=O)c2cc3ccc4c5ccccc5[nH]c4c3cc2O)cc1`, the inhibition was -6.7% (inactive).
In the case of `CCCC(=O)NC(C)c1nc2ccccc2n1C` (stereo unspecified), the inhibition is reported as 36.2% (active).
In the case of `COc1cc(/C=N/NC(=O)c2ccc(CSc3nc4ccccc4[nH]3)cc2)ccc1O`, the inhibition is reported as -22.3% (inactive).
With `Cc1ccnc(NS(=O)(=O)c2ccc(NC(=O)c3cc(=O)c4ccccc4o3)cc2)n1` the inhibition was -0.9% (inactive).
With `Cc1nc(SCCOc2ccc(F)cc2)c2ccccc2n1` the inhibition was -33.3% (inactive).
With `CCCCC(=O)NC(c1cccs1)c1cc(Cl)c2cccnc2c1O` (stereo unspecified) the inhibition was -31.4% (inactive).
For `Nc1c(C(=O)c2ccccc2)sc(Nc2ccccc2)c1S(=O)(=O)c1ccccc1`, the inhibition was 52.2% (active).
With `CC(=O)c1cccc(NC(=O)CNC(=O)Cc2ccccc2)c1` the inhibition was 19.8% (inactive).
In the case of `CC(=O)c1c2c3c(c(Br)ccc3n(C)c1=O)C(=O)c1ccccc1-2`, the inhibition is reported as -3.8% (inactive).
For `CC(C)N(CCCNC(=O)c1ccc(CS(=O)(=O)c2c(Cl)cccc2Cl)o1)Cc1ccccc1`, the inhibition was -4.4% (inactive).
In the case of `Cc1ccc(C)c(NC(=O)CCN2CC(C)OC(C)C2)c1` (stereo unspecified), the inhibition is reported as -8.9% (inactive).
In the case of `Nc1ccccc1Nc1cc(-c2ccccc2)nn1-c1ccccc1`, the inhibition is reported as -20.6% (inactive).
In the case of `COc1ccc(OC)c2c(C)cc(N3CCN(C(=O)c4ccc(C)cc4)CC3)nc12`, the inhibition is reported as -12.9% (inactive).
For `O=C(Nc1ccc(-c2nc3ccccc3o2)cc1)c1cccnc1`, the inhibition was -1.6% (inactive).
For `CC(C)(C)N=Cc1c(O)ccc2oc3c(c12)CCCC3`, the inhibition was -1.4% (inactive).
For `O=C(O)c1cc(-c2ccco2)nc2ccccc12`, the inhibition was -13.5% (inactive).
For `O=C1/C(=C\c2ccc(O)cc2)SC(=S)N1Cc1ccccc1`, the inhibition was -9.6% (inactive).
For `COc1cccc(CNC(=O)CCC(=O)N2CCSc3ccccc32)c1OC`, the inhibition was 5.1% (inactive).
In the case of `O=C1c2ccccc2C(=O)C12OC2c1ccc(Cl)cc1Cl` (stereo unspecified), the inhibition is reported as 36.6% (inactive).
In the case of `CC1CCCC(C)N1C(=O)c1cccc2c1-c1ccccc1/C2=N/O` (stereo unspecified), the inhibition is reported as 75.8% (active).
In the case of `CC(C)N(C)Cc1nnnn1CC(=O)N(C)Cc1cccc(Cl)c1`, the inhibition is reported as -14.1% (inactive).
In the case of `COc1ccc(Nc2nc(-c3c(C)nc4ncccn34)cs2)cc1`, the inhibition is reported as 17.6% (inactive).
In the case of `CC(=O)/C(N=Nc1cccc(C(F)(F)F)c1)=C(\C)O`, the inhibition is reported as -26.4% (inactive).
With `Cc1nnc(SCCn2c(N3CCCC(C)C3)nc3c2c(=O)[nH]c(=O)n3C)s1` (stereo unspecified) the inhibition was -9.1% (inactive).
In the case of `Cc1cccc(-n2cc(-c3ccccc3)c3c(N4CCOCC4)ncnc32)c1`, the inhibition is reported as 56.2% (active).
For `Cc1ccc2c(c1)c1c(n2CC(O)Cn2ccnc2C)C(=O)CCC1` (stereo unspecified), the inhibition was -18.6% (inactive).
For `Cc1ccc(S(=O)(=O)Nc2nc3ccccc3nc2NCC2CCCO2)c(C)c1` (stereo unspecified), the inhibition was -1.8% (inactive).
In the case of `NC(=O)N1N=C2/C(=C/c3ccccc3)CCCC2C1c1ccccc1` (stereo unspecified), the inhibition is reported as -6.2% (inactive).
For `NC(=O)C1CCN(c2nc(C3CC3)nc3c2nnn3Cc2ccccc2Cl)CC1`, the inhibition was 10.7% (inactive).
In the case of `N#CC(c1nc2ccccc2nc1N1CCCCC1)S(=O)(=O)c1ccc(Cl)cc1` (stereo unspecified), the inhibition is reported as 88.1% (active).
In the case of `Cc1sc2ncnc(Sc3ccccc3C(=O)Nc3ccc(Br)cc3)c2c1C`, the inhibition is reported as 9.8% (inactive).
In the case of `Cc1ccc(C(=O)Nc2ccc(S(=O)(=O)Nc3cnc4ccccc4n3)cc2)cc1`, the inhibition is reported as -14.5% (inactive).
In the case of `O=C1C(C=Nc2ccccc2O)=C(O)c2ccccc21`, the inhibition is reported as -64.5% (inactive).
With `C=CCc1cccc(/C=N/NC(=O)C(C)Nc2cccc(C)c2)c1O` (stereo unspecified) the inhibition was 53.5% (active).
With `Fc1cccc(CNc2ncnc3cc(Cl)ccc23)c1F` the inhibition was 0.2% (inactive).
In the case of `O=CNCc1nc2ccccc2n1CCc1ccccc1`, the inhibition is reported as 66% (active).
For `CN(C)c1nc(C(F)(F)F)cc(=O)[nH]1`, the inhibition was -21.2% (inactive).
In the case of `COC(=O)[C@@H](NC(=O)NCc1cccs1)C(C)C`, the inhibition is reported as 8.6% (inactive).
In the case of `O=C1OCCC1Sc1nnc(-c2ccc(Br)cc2)o1` (stereo unspecified), the inhibition is reported as -16% (inactive).
In the case of `CCCc1nc2ccc(N)cc2c(=O)n1Cc1ccccc1Cl`, the inhibition is reported as -43.9% (inactive).
For `Cc1oc(-c2ccccc2Cl)nc1CSCC(=O)O`, the inhibition was -4.9% (inactive).
With `COc1ccc(/C=N/Nc2ccc(C(=O)O)cc2)cc1Br` the inhibition was 50.9% (active).
With `CN(C)S(=O)(=O)Oc1ccccc1C(=O)Nc1cccc(C(F)(F)F)c1` the inhibition was -19.2% (inactive).
In the case of `COCCCNC(=O)CCN1C(=O)COc2ccccc21`, the inhibition is reported as 9.8% (inactive).
For `O=C(c1ccccc1)c1cncc(Br)c1`, the inhibition was -4.9% (inactive).
With `COc1ccc(C(=O)O/N=C2\CCCc3nonc32)cc1` the inhibition was -0.9% (inactive).
For `CCN(CC)S(=O)(=O)c1ccc(F)cc1`, the inhibition was 71.7% (active).
With `CCOC(=O)C1CCCN(C(=O)CCCn2nnnc2CN2CCOCC2)C1` (stereo unspecified) the inhibition was 45% (active).
With `CN(C1CCCCC1)S(=O)(=O)c1ccc(NC(=O)c2ccco2)cc1` the inhibition was 1.3% (inactive).
In the case of `CC(=O)c1csc(Nc2ccccc2Cl)n1`, the inhibition is reported as -3% (inactive).
In the case of `COc1ccccc1C(=O)CSc1n[nH]c(N)n1`, the inhibition is reported as 65.9% (active).
In the case of `Cc1c(Cl)c(C(=O)N2CCCc3ccccc32)nn1C`, the inhibition is reported as 0.6% (inactive).
With `Cc1ccc(N=Nc2c(N)[nH]n3c(=O)cc(C)nc23)cc1` the inhibition was -20.5% (inactive).
For `OC(COc1ccccc1)CN1CCC(Cc2ccccc2)CC1` (stereo unspecified), the inhibition was -20.8% (inactive).
In the case of `CCS(=O)(=O)N1CCN(S(=O)(=O)c2ccc3c(c2)OCCO3)CC1`, the inhibition is reported as 24.1% (inactive).
With `O=[N+]([O-])c1ccc(Cl)c(/C=N/n2c(COc3ccccc3)n[nH]c2=S)c1` the inhibition was -22% (inactive).
For `CC(Cl)C(=O)c1c[nH]c2ccccc12` (stereo unspecified), the inhibition was -10.4% (inactive).
With `CN(C)c1nc2ncn(Cc3ccccc3)c2c(=O)[nH]1` the inhibition was 5.2% (inactive).
In the case of `CC(C)CC(=O)Nc1ncc([N+](=O)[O-])s1`, the inhibition is reported as 3.6% (inactive).
For `C=CCNC(=S)N1CCN(c2ccc([N+](=O)[O-])cc2)CC1`, the inhibition was 4.7% (inactive).
For `O=C(/C=C\Nc1ccc2c(c1)OCO2)c1ccccn1`, the inhibition was 70.6% (active).
For `Cc1c(C(c2cccc(Br)c2)c2c(C)n(C)n(-c3ccccc3)c2=O)c(=O)n(-c2ccccc2)n1C`, the inhibition was -14% (inactive).
In the case of `COc1ccc(-c2oc(NC(=O)CCl)c(C#N)c2-c2ccc(OC)cc2)cc1`, the inhibition is reported as 71.1% (active).
For `C=CCn1c(COc2ccccc2)nnc1SC(C)C(=O)N/N=C/c1cc(Cl)ccc1O` (stereo unspecified), the inhibition was 2% (inactive).
With `CC(C)(C)c1nnc(N/N=C/c2ccccc2O)n(N)c1=O` the inhibition was -45.8% (inactive).
In the case of `CCOc1cccc(CNc2ccc(O)cc2)c1OCc1ccccc1Cl`, the inhibition is reported as 39.2% (active).
With `COc1ccc(Cc2nnc(NC(=O)c3cccc(F)c3)s2)cc1OC` the inhibition was -8% (inactive).
